Measurements reported in PubChem BioAssay (NCATS).
Values joined by “and” are separate entries in the source; they are usually repeats but may differ in a detail not shown here. Equal values may be shown once. Results filed as inconclusive are left out. Where a call stands in place of a potency, no number is given. Active and inactive are the calls of the source. Calls follow the shape of the dose curve; as a rule, active = well fitted cell-killing curve with a large enough effect; inconclusive = small, poorly fitted or top-dose-only effect, or effect the other way; inactive = no such curve, though single readings can be large or run the other way.

Assay: Viability qHTS for spleen associated tyrosine kinase inhibitor (SYKi) drug resistant MV4-11 cells (AID 1963824); also: nearly all actives have a fitted effect of over 35% in size
Conditions: SYKi-resistant MV4-11 viability, CellTiter-Glo, 72 h; series mostly up to 45 µM
Outline: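 CellTiter-Glo luminescence, read 10 min after reagent addition, reports viability after a 72 hr compound exposure. Cells are an MV4-11 line made resistant to SYK inhibition, seeded at 500 per well onto compound-containing plates.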
Potency is read from the fitted curve at half-maximal effect.

Row | Structure (SMILES) | Potency | viability, % of control
1 | C[C@@H](CN1CCC(n2c(=O)[nH]c3cc(Cl)ccc32)CC1)NC(=O)c1ccc2ccccc2c1 | 11.6 µM (active) | –
2 | CC(C)S(=O)(=O)c1ccc2nccc(Nc3ccc4scnc4c3)c2c1 | 16.4 µM (active) | –
3 | CN[C@H]1CN(c2ccc3c(=O)c(C(=O)O)cn(-c4nccs4)c3n2)C[C@@H]1OC | 0.428 µM (active) | –
4 | C/C1=C\CCC2=CC(OC2=O)C(C)(C)/C=C/C1=O (stereo not given) | 2.31 µM (active) | –
5 | C/C=C/C=C/C=C/C(=O)O[C@@H]1[C@@H](OC)C2=C(C(=O)N(C(C)C(=O)O)C2)[C@@]2(C)CCCC(C)(C)[C@H]12 (stereo not given in full) | inactive | –
6 | C=C1C(=O)OC2/C=C(\CO)CC/C=C(\C=O)C(O)C(OC(=O)C(C)CC)C12 (stereo not given) | 2.86 µM (active) | –
7 | CC(C)=C1CC2[C@](C)(CC[C@@H](OC(=O)C3(C)OC3C)[C@@]2(C)O)CC1=O (stereo not given in full) | inactive | –
8 | COc1cc(/C=C/C(=O)N2CCN(CC(=O)N3CCCC3)CC2)cc(OC)c1OC | inactive | –
9 | C=CS(=O)(=O)NC1CCN(C(=O)CNc2cc(I)c(Cl)cc2OC)CC1 | 2.06 µM (active) | –
10 | CC(=O)OC1C(O)C(C)(O)C(/C=C/C(=O)O)C2(C)CCCC(C)(C)C12 (stereo not given) | inactive | –
11 | CCN1CCN(Cc2ccc(NC(=O)c3ccc(C)c(Oc4ccnc5[nH]ccc45)c3)cc2C(F)(F)F)CC1 | 0.0718 µM (active) | –
12 | CCNC(=O)[C@@H]1CCCN1C(=O)[C@H](CCCN=C(N)N)NC(=O)[C@H](CC(C)C)NC(=O)[C@@H](C)NC(=O)[C@H](Cc1ccc(O)cc1)NC(=O)[C@H](CO)NC(=O)[C@H](Cc1c[nH]c2ccccc12)NC(=O)[C@H](Cc1cnc[nH]1)NC(=O)[C@@H]1CCC(=O)N1 | inactive | –
13 | C[C@@H]1C[C@@H](O)[C@@]23CO[C@@H](O)[C@@H]2CCC[C@@H]3[C@@]12C[C@@H](c1ccoc1)OC2=O | inactive | –
14 | COC(=O)C1=CO[C@@H](O[C@@H]2O[C@H](CO)[C@@H](O)[C@H](O)[C@H]2O)[C@@H]2[C@@H](C(=O)OC)[C@@H](O)C(O)[C@H]12 (stereo not given in full) | inactive | –
15 | COc1cc(C2Oc3c(OC)cc(CCCO[C@@H]4O[C@H](CO)[C@@H](O)[C@H](O)[C@H]4O)cc3C2CO)ccc1O (stereo not given in full) | inactive | –
16 | OCC1=CC[C@@H]2C=CO[C@@H](O[C@@H]3O[C@H](CO)[C@@H](O)[C@H](O)[C@H]3O)[C@H]12 | inactive | –
17 | C[C@@H]1[C@H](O)[C@@H]2OC(=O)C3=C2[C@H](CCC3)[C@@]12C[C@@H](c1ccoc1)OC2=O | inactive | –
18 | Cc1nnc(-c2sc(NC(=O)[C@H](C(C)C)n3c(=O)[nH]c4ccccc4c3=O)nc2C)o1 | inactive | –
19 | CC1NC(=O)C(Cc2c[nH]c3ccccc23)NC1=O (stereo not given) | inactive | –
20 | O=C(O)c1ccc(S(=O)(=O)N(Cc2ccc(OC(F)(F)F)cc2)c2ncc(C(F)(F)F)cc2Cl)cc1 | 23.1 µM (active) | –

Row | Structure (SMILES) | Potency | viability, % of control
21 | CC1=C(C(=O)O)/C(=C\CO[C@@H]2O[C@H](CO)[C@@H](O)[C@H](O)[C@H]2O)C(OC(=O)/C=C/c2ccc(O)cc2)C1 (stereo not given in full) | inactive | –
22 | CC1(C)CCC2(C(=O)O)C(O)CC3(C)C(=CCC4C5(C)CCC(OC6OC(CO)C(O)C(O)C6OC6OC(CO)C(O)C(O)C6OC6OCC(O)(CO)C6O)C(C)(C)C5CCC43C)C2C1 (stereo not given) | – | 84.8% [at 9.25 µM] (inactive)
23 | COc1ccc(-c2cnc3ccc(NCc4ccc(S(N)(=O)=O)cc4)nn23)cc1OC | 1.64 µM (active) | –
24 | C/C=C(\C)C(=O)O[C@H]1C=CC(=O)O[C@H]1/C=C/[C@H](O)[C@@H](C)O | 7.31 µM (active) | –
25 | CN(CC(=O)N(Cc1ccc(C2CCCCC2)cc1)c1ccc(C(=O)O)cc1)S(=O)(=O)c1c(F)c(F)c(F)c(F)c1F | 1.03 µM (active) | –
26 | C/C=C(\C)C(=O)OC[C@H]1O[C@@H](O[C@H]2[C@@H](O[C@H]3O[C@H](CO)[C@@H](O)[C@H](O)[C@H]3O[C@@H]3O[C@H](CO)[C@@H](O)[C@H](O)[C@H]3O)O[C@H](COC(=O)/C(C)=C/C)[C@@H](O)[C@@H]2O)[C@H](O)[C@@H](O)[C@@H]1O | – | 79.8% [at 9.25 µM] (inactive)
27 | O=C(NCCO)c1cc(C(=O)NCCO)cc(C(=O)NCCO)c1 | inactive | –
28 | CCCOc1ccc(-c2nc(OC)c3ccccc3n2)cc1 | inactive | –
29 | C[C@@H]1[C@H]2[C@H](O[C@@H]3O[C@H](CO)[C@@H](O)[C@H](O)[C@H]3O)OC=C(C(=O)O)[C@H]2C[C@@H]1O | inactive | –
30 | COc1ccc(CN2CCN(C(c3ccc(F)cc3)c3ccc(F)cc3)CC2)c(OC)c1OC | 21.1 µM (active) and 16.4 µM (active) | –
31 | N#C/C(=C\c1ccc(O)c(O)c1)C(=O)NCCCc1ccccc1 | 8.2 µM (active) | –
32 | O=C(O[C@@H]1O[C@H](CO)[C@@H](O)[C@H](O)[C@H]1O)c1c(O)cc(O)cc1/C=C/c1ccccc1 | inactive | –
33 | C=C(C(=O)OC)C1C(O)CC2(C)C(=O)CCC(O)(CO)C2C1O (stereo not given) | inactive | –
34 | CC(C)C(CO)Nc1nc(Nc2cc(N)cc(Cl)c2)c2ncn(C(C)C)c2n1 (stereo not given) | 0.82 µM (active) | –
35 | CN(C)CCCOc1ccc(-c2ccc3ncc4c(c3c2)n(C2CCOCC2)c(=O)n4C)cn1 | 2.04 µM (active) | –
36 | O=C1C(Cc2ccc(O)cc2)N2C(=O)CCN(C(=O)NCc3ccccc3)C2CN1Cc1cccc2ccccc12 (stereo not given) | 1.84 µM (active) | –
37 | CC1(C)CCCC2(C)C(CO)C3CCC2C31 (stereo not given) | inactive | –
38 | O=C(Nc1cc(-c2ccccc2)nn1-c1ccccc1)c1ccc([N+](=O)[O-])cc1 | 18.4 µM (active) | –
39 | CC1(C)C(=O)N2c3ccccc3C(O)(CC(C(=O)O)n3cnc4ccccc4c3=O)C2N1O (stereo not given) | 0.252 µM (active) | –
40 | CC1(C)CC[C@]2(C(=O)O[C@@H]3O[C@H](CO)[C@@H](O)[C@H](O)[C@H]3O)CC[C@]3(C)C(=CCC4[C@@]5(C)C[C@@H](O)[C@H](O)[C@@](C)(CO)C5CC[C@]43C)C2C1 (stereo not given in full) | inactive | –
